# Test results from publication PMC8384837, “Expanding the binding specificity for RNA recognition by a PUF domain”.
# Assays:
# Test in all cases: yeast three-hybrid, YBZ-1, SC-Leu-His + 0.5 mM 3-AT, 4 days
# Settings in all cases: tags: N-Gal4 AD-HA kept; label: inside an RPR1-promoter hybrid RNA with tandem MS2 sites; ssRNA
# PUM1 PUF domain R4-PHS = PUM1 PUF domain R4-PHS (Homo sapiens, UniProt Q14671 828-1176, N971P;Q975S)
# Procedure, shortened: (§1)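 The interaction score is the log change in how often each variant appears, from input to selection. Frequencies came from PCR-amplified, Illumina-sequenced repeat regions of Pumilio-1 PUF domain libraries grown in strain YBZ-1 (LexA–MS2 coat fusion, HIS3 reporter) alongside matching RNA elements. Input plates were SC-Leu and selection plates were SC-Leu-His + 0.5 mM 3-AT, each for four days, and the log2 calculation used a pseudocount of 1 where a variant was absent.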
# PUM1 PUF domain R2-RRH = PUM1 PUF domain R2-RRH (Homo sapiens, UniProt Q14671 828-1176, N899R;Y900R;Q903H)
# Procedure, shortened: as §1
# PUM1 PUF domain R2-LWA = PUM1 PUF domain R2-LWA (Homo sapiens, UniProt Q14671 828-1176, N899L;Y900W;Q903A)
# Procedure, shortened: as §1
# PUM1 PUF domain R3-ARS = PUM1 PUF domain R3-ARS (Homo sapiens, UniProt Q14671 828-1176, C935A;Q939S)
# Procedure, shortened: as §1
# PUM1 PUF domain R4-API = PUM1 PUF domain R4-API (Homo sapiens, UniProt Q14671 828-1176, N971A;H972P;Q975I)
# Procedure, shortened: as §1
# PUM1 PUF domain R4-DRG = PUM1 PUF domain R4-DRG (Homo sapiens, UniProt Q14671 828-1176, N971D;H972R;Q975G)
# Procedure, shortened: as §1
# PUM1 PUF domain R5-GTQ = PUM1 PUF domain R5-GTQ (Homo sapiens, UniProt Q14671 828-1176, C1007G;R1008T)
# Procedure, shortened: as §1
# PUM1 PUF domain R8-QWC = PUM1 PUF domain R8-QWC (Homo sapiens, UniProt Q14671 828-1176, N1122Q;Y1123W;Q1126C)
# Procedure, shortened: as §1
# PUM1 PUF domain R8-MFR = PUM1 PUF domain R8-MFR (Homo sapiens, UniProt Q14671 828-1176, N1122M;Y1123F;Q1126R)
# Procedure, shortened: as §1
# PUM1 PUF domain R5-KGE = PUM1 PUF domain R5-KGE (Homo sapiens, UniProt Q14671 828-1176, C1007K;R1008G;Q1011E)
# Procedure, shortened: as §1
# PUM1 PUF domain R4-THL = PUM1 PUF domain R4-THL (Homo sapiens, UniProt Q14671 828-1176, N971T;Q975L)
# Procedure, shortened: as §1
# PUM1 PUF domain R5-RYA = PUM1 PUF domain R5-RYA (Homo sapiens, UniProt Q14671 828-1176, C1007R;R1008Y;Q1011A)
# Procedure, shortened: as §1
# PUM1 PUF domain R3-PWN = PUM1 PUF domain R3-PWN (Homo sapiens, UniProt Q14671 828-1176, C935P;R936W;Q939N)
# Procedure, shortened: as §1
# PUM1 PUF domain R1-RGV = PUM1 PUF domain R1-RGV (Homo sapiens, UniProt Q14671 828-1176, S863R;R864G;Q867V)
# Procedure, shortened: as §1
# PUM1 PUF domain R1-HWR = PUM1 PUF domain R1-HWR (Homo sapiens, UniProt Q14671 828-1176, S863H;R864W;Q867R)
# Procedure, shortened: as §1
# PUM1 PUF domain R3-RAF = PUM1 PUF domain R3-RAF (Homo sapiens, UniProt Q14671 828-1176, C935R;R936A;Q939F)
# Procedure, shortened: as §1
sequence,measurement,setting,value
GGCUAGAACUAGUGGAUCCCCCGGCGCCCGGCGGCUCGAGCCCGGGUAAGUGUAUAUAGUCUGCAUGCCGCCGGGCGCCAUGCCUGCAGGUCGACUCUAGAAAACAUG,binding signal,PUM1 PUF domain R4-PHS,7.03 log2 enrichment (interaction score)
GGCUAGAACUAGUGGAUCCCCCGGCGCCCGGCGGCUCGAGCCCGGGUAAGUGUAAAGAGUCUGCAUGCCGCCGGGCGCCAUGCCUGCAGGUCGACUCUAGAAAACAUG,binding signal,PUM1 PUF domain R2-RRH,3.09 log2 enrichment (interaction score)
same,binding signal,PUM1 PUF domain R2-LWA,2.94 log2 enrichment (interaction score)
GGCUAGAACUAGUGGAUCCCCCGGCGCCCGGCGGCUCGAGCCCGGGUAAGUGUAAAAAGUCUGCAUGCCGCCGGGCGCCAUGCCUGCAGGUCGACUCUAGAAAACAUG,binding signal,PUM1 PUF domain R2-RRH,0.36 log2 enrichment (interaction score)
same,binding signal,PUM1 PUF domain R2-LWA,6.09 log2 enrichment (interaction score)
GGCUAGAACUAGUGGAUCCCCCGGCGCCCGGCGGCUCGAGCCCGGGUAAGUGUAAGUAGUCUGCAUGCCGCCGGGCGCCAUGCCUGCAGGUCGACUCUAGAAAACAUG,binding signal,PUM1 PUF domain R3-ARS,0.93 log2 enrichment (interaction score)
GGCUAGAACUAGUGGAUCCCCCGGCGCCCGGCGGCUCGAGCCCGGGUAAGUGUAAAUAGUCUGCAUGCCGCCGGGCGCCAUGCCUGCAGGUCGACUCUAGAAAACAUG,binding signal,PUM1 PUF domain R4-PHS,5.43 log2 enrichment (interaction score)
same,binding signal,PUM1 PUF domain R4-API,3.05 log2 enrichment (interaction score)
same,binding signal,PUM1 PUF domain R3-ARS,4.04 log2 enrichment (interaction score)
same,binding signal,PUM1 PUF domain R4-DRG,2.71 log2 enrichment (interaction score)
same,binding signal,PUM1 PUF domain R5-GTQ,2.12 log2 enrichment (interaction score)
same,binding signal,PUM1 PUF domain R8-QWC,3 log2 enrichment (interaction score)
same,binding signal,PUM1 PUF domain R2-LWA,1.62 log2 enrichment (interaction score)
same,binding signal,PUM1 PUF domain R8-MFR,3.78 log2 enrichment (interaction score)
same,binding signal,PUM1 PUF domain R5-KGE,2.24 log2 enrichment (interaction score)
same,binding signal,PUM1 PUF domain R4-THL,4.66 log2 enrichment (interaction score)
same,binding signal,PUM1 PUF domain R5-RYA,1.12 log2 enrichment (interaction score)
same,binding signal,PUM1 PUF domain R3-PWN,2.55 log2 enrichment (interaction score)
GGCUAGAACUAGUGGAUCCCCCGGCGCCCGGCGGCUCGAGCCCGGGUAAGUGUAAAUCGUCUGCAUGCCGCCGGGCGCCAUGCCUGCAGGUCGACUCUAGAAAACAUG,binding signal,PUM1 PUF domain R1-RGV,2.51 log2 enrichment (interaction score)
same,binding signal,PUM1 PUF domain R1-HWR,5.91 log2 enrichment (interaction score)
GGCUAGAACUAGUGGAUCCCCCGGCGCCCGGCGGCUCGAGCCCGGGUAAGUGUAAUUAGUCUGCAUGCCGCCGGGCGCCAUGCCUGCAGGUCGACUCUAGAAAACAUG,binding signal,PUM1 PUF domain R3-ARS,1.78 log2 enrichment (interaction score)
same,binding signal,PUM1 PUF domain R3-RAF,3.3 log2 enrichment (interaction score)
